# Assay results taken from PubChem BioAssay (EPA / NIEHS).
# Inconclusive results are not listed. Activity calls are given as the source filed them. Rule for the calls: active = hit-call score of the fitted dose curve at least 0.9, where 1 is the maximum; inconclusive = response in the unintended direction; inactive = score below 0.9.
# How the values were obtained:
# [1] = ACEA_ER_AUC_viability: ACEA Biosciences xCELLigence Real-Time Cell Analysis on Estrogen Receptor Agonism for Viability (AID 2283782);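 note: continuous compound exposure with impedance area under curve over 80 h; hit means loss of impedance signal meaning reduced cell growth or viability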
# How it was run: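 T-47D; phenol red-free RPMI1640 + 10% CS-FBS; 8 conc., 1:4 serial, max 100 uM final, ≤0.5% DMSO; n = 2; continuous exposure; impedance monitored to 80 h post-dose; AUC vs DMSO.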
# [2] = biological target: AR (gene 367) (UniProt P10275); test: ACEA_AR_agonist_80hr: ACEA Biosciences xCELLigence Real-Time Cell Analysis on Androgen Receptor Agonism for Proliferation (AID 2283783);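 note: hits increase impedance growth signal above DMSO baseline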
# Sequence of AR (gene 367) (P10275 whole entry, looked up): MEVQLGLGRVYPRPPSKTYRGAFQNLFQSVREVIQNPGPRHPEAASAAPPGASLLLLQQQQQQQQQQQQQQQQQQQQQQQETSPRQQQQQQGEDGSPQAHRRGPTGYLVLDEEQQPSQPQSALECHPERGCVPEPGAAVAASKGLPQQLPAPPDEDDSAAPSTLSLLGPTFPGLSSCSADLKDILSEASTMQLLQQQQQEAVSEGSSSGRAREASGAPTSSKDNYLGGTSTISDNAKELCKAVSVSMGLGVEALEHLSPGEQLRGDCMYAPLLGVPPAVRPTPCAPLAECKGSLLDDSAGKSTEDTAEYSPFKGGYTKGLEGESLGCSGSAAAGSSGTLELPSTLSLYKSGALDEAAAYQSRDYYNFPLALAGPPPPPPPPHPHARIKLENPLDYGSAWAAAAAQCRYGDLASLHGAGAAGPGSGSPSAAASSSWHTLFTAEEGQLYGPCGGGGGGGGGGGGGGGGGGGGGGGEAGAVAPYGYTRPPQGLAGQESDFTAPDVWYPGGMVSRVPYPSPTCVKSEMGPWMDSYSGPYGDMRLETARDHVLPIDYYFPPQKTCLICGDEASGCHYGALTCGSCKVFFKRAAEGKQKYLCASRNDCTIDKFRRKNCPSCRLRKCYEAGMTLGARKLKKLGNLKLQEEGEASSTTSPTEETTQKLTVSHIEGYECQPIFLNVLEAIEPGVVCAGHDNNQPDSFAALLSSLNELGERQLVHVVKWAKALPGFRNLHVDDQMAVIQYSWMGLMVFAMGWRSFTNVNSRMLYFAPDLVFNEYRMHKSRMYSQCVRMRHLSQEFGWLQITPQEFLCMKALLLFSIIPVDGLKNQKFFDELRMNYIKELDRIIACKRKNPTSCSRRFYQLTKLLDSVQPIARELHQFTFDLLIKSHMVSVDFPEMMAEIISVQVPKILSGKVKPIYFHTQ
# Description: ACEA_AR_agonist is a cell-based, single-readout assay that uses 22Rv1, a human prostate cancer cell line, with measurements taken at 80 hours after chemical dosing in a 384-well plate, although TO5 and TO6 (mc0.srcf) used a 96-well plate. Differences in plate size can be ignored given data normalization.ACEA_AR_agonist_80hr is one of two assay component(s) measured or calculated from the ACEA_AR assay. It is designed to make measurements of real-time cell-growth kinetics, a form of growth reporter, as detected with electrical impedance signals by Real-Time Cell Electrode Sensor (RT-CES) technology.Data from the assay component ACEA_AR_agonist_80hr was analyzed in the positive analysis fitting direction relative to DMSO as the negative control and baseline of activity. Using a type of growth reporter, measures of the cells for gain-of-signal activity can be used to understand the signaling at the pathway-level as they relate to the geneAR Furthermore, this assay endpoint can be referred to as a primary readout, because this assay has produced multiple assay endpoints where this one serves a signaling function. To generalize the intended target to other relatable targets, this assay endpoint is annotated to the nuclear receptor intended target family, where the subfamily is steroidal.
# The xCELLigence system Multi-E-Plate stations were used to measure the time-dependent response to chemicals. Each compound was tested in an eight-point, 1:4 serial dilution series starting at a maximum final concentration of 100 uM. A maximum starting concentration of 0.5% DMSO was present in the 100 uM chemical samples and was diluted along with the test article dilution series. The screen was performed in biological duplicate using two separate, 96-well, E-Plates 96 for each dilution series (n = 2). Positive controls (MG132 and testosterone) and a negative control (assay media) were tested in quadruplicate on each testing plate. […] Reference compounds were tested with 8 concentrations with 1:5 serial dilutions. All screening was carried out by ACEA Biosciences, Inc. (San Diego, CA). 22Rv1 cells purchased from ATCC were maintained in media supplemented with 10% fetal bovine serum (FBS). Before screening, 22Rv1 cells were preconditioned in assay medium. Cells were then detached and seeded in E-Plates 96 in assay medium. After overnight monitoring of growth once every hour, compounds were added to […] cells and remained in the medium until the end of the experiment. Cellular responses were then recorded once every 5 min for the first 5 h, and once every hour for an additional 100 h.
# [3] = biological target: AR (gene 367) (UniProt P10275); test: ACEA_AR_antagonist_80hr: ACEA Biosciences xCELLigence Real-Time Cell Analysis on Androgen Receptor Antagonism for Proliferation (AID 2283787);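 note: hits lower the impedance growth signal relative to DMSO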
# How it was run: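 Growth-kinetic antagonist readout in 22Rv1 cells, taken 80 h after continuous compound exposure. Activity fitted as signal loss relative to DMSO negative control.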
# [4] = tested on: turtle Estrogen Receptor (ESR1), gene 101933533; test: ATG_trERa_XSP1: Attagene TRANS-FACTORIAL Multi-Species (XSP1) HepG2 Assay for turtle Estrogen Receptor (ESR1) (AID 2283781)
# How it was run: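 Activity was taken as gain of reporter transcript over DMSO controls. HepG2 cells carrying GAL4-UAS-driven reporters were exposed for 24 h before RNA was extracted and reporter sequences were measured by fluorescence after capillary separation.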
# [5] = STM_H9_NormalizedViability: Cytotoxicity Assessment at 120 hours in the Stemina devTOX quickPredict H9 human embryonic stem cell (hESC)-based Assay (AID 2283784)
# How it was run: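 Undifferentiated H9 hESCs kept pluripotent were exposed to compound, with media and chemical replaced every 24h. CellTiter-Fluor protease-substrate fluorescence was background-corrected and normalized per plate to the 0.1% DMSO vehicle; signal loss indicates reduced viability.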
# [6] = biological target: GAL4 Transcription Factor (Internal Marker), GAL4 (gene 855828) (UniProt P04386); test: ATG_GAL4_XSP1: Attagene TRANS-FACTORIAL Multi-Species (XSP1) HepG2 Assay for GAL4 Transcription Factor (Internal Marker) (AID 2283789)
# Sequence of GAL4 Transcription Factor (Internal Marker), GAL4 (gene 855828) (P04386 whole entry, looked up, the tested form may be a part): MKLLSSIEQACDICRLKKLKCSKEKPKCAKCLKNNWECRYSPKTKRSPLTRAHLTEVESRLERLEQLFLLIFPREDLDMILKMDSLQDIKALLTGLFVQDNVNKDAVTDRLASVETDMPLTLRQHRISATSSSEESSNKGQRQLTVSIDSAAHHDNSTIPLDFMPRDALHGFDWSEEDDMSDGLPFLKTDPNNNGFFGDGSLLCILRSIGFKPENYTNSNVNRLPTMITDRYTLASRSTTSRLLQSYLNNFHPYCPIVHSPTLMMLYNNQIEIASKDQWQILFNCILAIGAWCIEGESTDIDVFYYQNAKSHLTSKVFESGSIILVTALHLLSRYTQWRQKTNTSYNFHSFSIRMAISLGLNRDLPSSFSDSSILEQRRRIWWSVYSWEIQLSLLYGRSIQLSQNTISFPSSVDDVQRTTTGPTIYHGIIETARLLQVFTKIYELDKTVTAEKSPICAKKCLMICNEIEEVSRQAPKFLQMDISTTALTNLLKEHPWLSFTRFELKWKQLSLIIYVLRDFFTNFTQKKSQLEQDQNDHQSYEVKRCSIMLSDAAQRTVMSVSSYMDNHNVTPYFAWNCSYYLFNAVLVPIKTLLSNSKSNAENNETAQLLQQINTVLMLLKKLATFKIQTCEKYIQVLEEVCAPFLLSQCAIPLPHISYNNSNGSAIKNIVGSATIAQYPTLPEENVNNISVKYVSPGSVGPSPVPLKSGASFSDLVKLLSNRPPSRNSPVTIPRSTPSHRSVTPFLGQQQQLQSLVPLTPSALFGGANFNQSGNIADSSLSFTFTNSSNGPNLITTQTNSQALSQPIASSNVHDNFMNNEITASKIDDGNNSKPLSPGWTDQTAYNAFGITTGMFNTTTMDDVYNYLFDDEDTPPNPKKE
# How it was run: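 HepG2 cells transiently transfected with multiplexed GAL4-UAS reporter units were exposed for 24 h with 3 nM 6-alpha-fluorotestosterone present. Reporter mRNA was quantified by RT-PCR, FAM labelling, HpaI digestion and capillary electrophoresis; background-control readout, gain-of-signal versus DMSO.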
# [7] = biological target: Estrogen receptor beta (Homo sapiens) (UniProt Q92731); test: ATG_hERb_XSP1: Attagene TRANS-FACTORIAL Multi-Species (XSP1) HepG2 Assay for human Estrogen Receptor (ESR2) (AID 2283788)
# Sequence of Estrogen receptor beta (Homo sapiens) (Q92731 whole entry, looked up, the tested form may be a part): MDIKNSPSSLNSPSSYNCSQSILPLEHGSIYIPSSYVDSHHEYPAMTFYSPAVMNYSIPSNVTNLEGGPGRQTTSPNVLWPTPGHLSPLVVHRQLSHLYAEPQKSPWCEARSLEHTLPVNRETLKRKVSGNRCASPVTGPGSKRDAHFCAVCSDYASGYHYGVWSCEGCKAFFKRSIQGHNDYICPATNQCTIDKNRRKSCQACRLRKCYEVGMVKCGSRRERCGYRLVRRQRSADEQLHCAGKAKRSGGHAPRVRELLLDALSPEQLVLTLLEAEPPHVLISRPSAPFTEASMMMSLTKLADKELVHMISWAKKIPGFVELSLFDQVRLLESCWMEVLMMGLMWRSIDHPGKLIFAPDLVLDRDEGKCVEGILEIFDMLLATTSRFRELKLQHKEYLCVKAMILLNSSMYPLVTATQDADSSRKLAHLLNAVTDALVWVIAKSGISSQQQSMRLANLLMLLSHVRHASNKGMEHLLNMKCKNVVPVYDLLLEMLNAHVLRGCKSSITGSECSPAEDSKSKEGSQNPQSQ
# How it was run: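 Measured endpoint is transcriptional gain of signal from a GAL4-UAS reporter controlled by chimeric ERβ in HepG2 liver cells. Exposure lasts 24 h alongside 3 nM 6-alpha-fluorotestosterone, with DMSO as negative control.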
# [8] = biological target: human Androgen Receptor (AR), AR (gene 367) (UniProt P10275); test: ATG_hAR_XSP1: Attagene TRANS-FACTORIAL Multi-Species (XSP1) HepG2 Assay for human Androgen Receptor (AR) (AID 2283785)
# Sequence of human Androgen Receptor (AR), AR (gene 367) (P10275 whole entry, looked up): as the sequence (P10275 whole entry, looked up) above
# Description: ATG_XSP1_multi-species_TRANS is a cell-based, multiplexed assay created by modifying the existing Attagene TRANS-FACTORIAL system to include a panel of nuclear receptors from some or all the following species: human (Homo sapiens), mouse (Mus musculus), frog (Xenopus laevis), zebrafish (Danio rerio), chicken (Gallus gallus), and turtle (Chrysemys picta). The ECOTOX-FACTORIAL format uses HepG2, a human liver cell line, with measurements taken at 24 hours after chemical dosing in a 24-well plate. Xsp1 included 3 nM 6-alpha-fluorotestosterone to partially stimulate the androgen receptor.ATG_hAR_XSP1 is one of 29 assay components measured or calculated from the ATG_XSP1_multi-species_TRANS assay. It is designed to make measurements of mRNA induction, a form of inducible reporter, as detected with fluorescence intensity signals by Reverse transcription polymerase chain reaction (RT-PCR) and Capillary electrophoresis technology.The assay endpoint ATG_hAR_XSP1 was analyzed in the positive analysis fitting direction relative to DMSO as the negative control and baseline of activity. […] Furthermore, this assay endpoint can be referred to as a primary readout, because this assay has produced multiple assay endpoints where this one serves a reporter gene function. […]
# [9] = tested on: turtle Androgen Receptor (AR), gene 101947425; test: ATG_trAR_XSP1: Attagene TRANS-FACTORIAL Multi-Species (XSP1) HepG2 Assay for turtle Androgen Receptor (AR) (AID 2283786)
# How it was run: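 HepG2 cells transiently transfected with a turtle AR–GAL4 chimera and GAL4-UAS reporter, co-treated with 3 nM 6-alpha-fluorotestosterone for partial stimulation. Reporter mRNA is quantified at 24 h by RT-PCR and capillary electrophoresis, gain-of-signal versus DMSO.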
# [10] = ATG_M_06_XSP1: Attagene TRANS-FACTORIAL Multi-Species (XSP1) HepG2 Assay for M06 Transcription Factor (Internal Marker) (AID 2283790)
# How it was run: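 Transfected HepG2 multi-reporter system treated 24 h in the presence of 3 nM 6-alpha-fluorotestosterone. The M06 internal marker transcript was quantified by RT-PCR with capillary electrophoresis as a background control, and gain of signal was scored versus DMSO.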
smiles,measurement,setting,value
OCCCl,outcome,[1],inactive
c1ccc2c(c1)-c1cccc3cccc-2c13,outcome,[1],inactive
C1=Cc2cccc3cccc1c23,outcome,[1],inactive
ClCCOCCCl,outcome,[1],inactive
ClC1=C(Cl)[C@]2(Cl)[C@H]3[C@H]([C@@H]4C=C[C@H]3C4)[C@@]1(Cl)C2(Cl)Cl,AC50,[1],74.5 µM (active)
CCCCCCCCOC(=O)c1ccc(C(=O)OCCCCCCCC)c(C(=O)OCCCCCCCC)c1,outcome,[1],inactive
Clc1ccccc1Cl,outcome,[1],inactive
COC(=O)c1ccccc1N,outcome,[1],inactive
Nc1ccc(Cl)cc1N,outcome,[1],inactive
same,outcome,[2],inactive
same,AC50,[3],50 µM (active)
Nc1ccc(N=Nc2ccccc2)cc1,AC50,[1],5.24 µM (active)
CN(C)c1ccc(C(=O)c2ccc(N(C)C)cc2)cc1,AC50,[1],1.51 µM (active)
CCCCOC(=O)c1ccccc1C(=O)OCc1ccccc1,AC50,[4],9.3 µM (active)
same,AC50,[5],34 µM (active)
CCOc1cccc(C2(N3CCN(c4ccccc4)CC3)CCC(C)CC2)c1 (centres undefined),outcome,[1],inactive
c1ccc(NNc2ccccc2)cc1,outcome,[1],inactive
Clc1ccc(C(c2ccc(Cl)cc2)C(Cl)Cl)cc1,AC50,[4],26.4 µM (active)
same,AC50,[1],26.1 µM (active)
same,outcome,[6],inactive
CS(=O)(=O)NC(=O)c1cc(Oc2ccc(C(F)(F)F)cc2Cl)ccc1[N+](=O)[O-],outcome,[1],inactive
COC(=O)Nc1nc2ccccc2[nH]1,AC50,[1],16.5 µM (active)
same,outcome,[2],inactive
same,outcome,[5],inactive
same,AC50,[3],19.6 µM (active)
Clc1ccc(C(c2ccc(Cl)cc2)C(Cl)(Cl)Cl)cc1,AC50,[4],3.31 µM (active)
same,AC50,[1],28.4 µM (active)
same,outcome,[5],inactive
same,outcome,[7],inactive
O=C(N[C@H](c1ccccc1)[C@@H]1CN2CCC1CC2)c1c(Cl)ccc(C(F)(F)F)c1Cl,AC50,[1],61.2 µM (active)
CCOC(=O)[C@]1(c2ccccc2)Oc2ccccc2[C@@H]1N,outcome,[1],inactive
O=C(O)C1C2CCC(O2)C1C(=O)O (centres undefined),AC50,[1],21.9 µM (active)
CC(C)(C)OOC(=O)c1ccccc1,outcome,[1],inactive
Nc1cc(Cl)cc(C(=O)O)c1Cl,outcome,[1],inactive
N#CC(Br)(Br)C(N)=O,outcome,[1],inactive
O=C(Oc1ccc(Br)cc1)N1CCN2CCC1CC2,outcome,[1],inactive
CC(O)CCO (centres undefined),outcome,[1],inactive
C=CCc1ccc2c(c1)OCO2,outcome,[1],inactive
C[C@]12C=CC3=C4CCC(=O)C=C4CC[C@H]3[C@@H]1CC[C@@H]2O,outcome,[4],inactive
same,AC50,[2],0.293 nM (active)
same,AC50,[8],4.47 nM (active)
same,AC50,[9],5.52 nM (active)
same,outcome,[3],inactive
same,outcome,[7],inactive
CCC(C)c1ccc(O)cc1 (centres undefined),AC50,[1],89.2 µM (active)
ClC1=C(Cl)C2(Cl)C3C(Cl)C=CC3C1(Cl)C2(Cl)Cl (centres undefined),AC50,[1],50 µM (active)
CCCCCOC(=O)c1ccccc1C(=O)OCCCCC,AC50,[4],26.8 µM (active)
same,outcome,[9],inactive
same,outcome,[7],inactive
same,outcome,[6],inactive
same,outcome,[10],inactive
Brc1ccc(Oc2ccccc2)cc1,outcome,[1],inactive
same,outcome,[5],inactive
COc1cc(C=O)cc2c1[C@H](COC(N)=O)[C@]1(OC(C)=O)ON2C[C@H]2[C@@H]1N2C(C)=O,AC50,[5],0.00149 µM (active)
